The list is not random: actives were taken first. Their share in the collection is about 1.1%.
SARS PLP yeast = blocks SARS-CoV papain-like protease in a yeast assay; S. cerevisiae expressing SARS-CoV PLpro, growth rescue; Potency, µM (titrated, usually from 32.9 µM), without a hit: at the top dose activity, positive = growth rescue, hits mostly activators; 330,000 tested, 0.19% active; AID 485353; calls by dose curve; further: 0% is about no effect; nearly all actives have a fitted effect of over 55% in size
RE007 growth inh = less growth of the S. pombe RE007 Vpr strain. S. pombe RE007 Vpr strain, BacTiter-Glo ATP luminescence, 24 h. Potency, µM (series often up to 92.2 µM), for inactives: top-dose activity change, negative = less growth, actives largely listed as inhibitors. 360,000 tested, 0.21% active; active means well fitted falling curve with a large enough effect; inconclusive means small, poorly fitted or top-dose-only effect; inactive means no such curve, though single readings can be large or run the other way; further: on the % scale 0 is the no-effect control and ±100 the full control effect; nearly all actives have a fitted effect of over 50% in size
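Fission yeast strain RE007, carrying one chromosomally integrated HIV-1 vpr copy, was seeded at OD 0.01 in PMG+AL medium with 23 nL pinned compound. After 24 h at 30 °C and 99% humidity, viability was read by BacTiter-Glo luminescence.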
Tb PYK inh = inhibitors of Trypanosoma brucei pyruvate kinase; Q57TT1; TbPYK enzyme, Kinase-Glo Plus ATP luminescence, 45 min; Potency, µM (doses to about 76.8 µM), without a hit: top-dose activity, negative = inhibition, hits mostly inhibitors; 410,000 tested, 0.12% active; AID 624173; further: on the % scale 0 is the no-effect control and ±100 the full control effect; nearly all actives have a fitted effect of over 50% in size
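In this concentration-response screen, enzyme-free wells defined baseline while DMSO plates tracked drift. Each reaction combined TbPYK, substrate, compound and 130 uM ADP for 45 min at room temperature. Kinase-Glo Plus luminescence gave the signal.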
LmPK inhibitor = blocks Leishmania mexicana pyruvate kinase activity. purified LmPK, Kinase-Glo ATP luminescence, 1 h. Potency, µM (doses to about 57.5 µM), for the others: at the highest dose activity change, negative = inhibition, usual class: inhibitors. 290,000 tested, 0.37% active. AID 1721; further: on the % scale 0 is the no-effect control and ±100 the full control effect
Target sequence (Q27686 whole entry, looked up): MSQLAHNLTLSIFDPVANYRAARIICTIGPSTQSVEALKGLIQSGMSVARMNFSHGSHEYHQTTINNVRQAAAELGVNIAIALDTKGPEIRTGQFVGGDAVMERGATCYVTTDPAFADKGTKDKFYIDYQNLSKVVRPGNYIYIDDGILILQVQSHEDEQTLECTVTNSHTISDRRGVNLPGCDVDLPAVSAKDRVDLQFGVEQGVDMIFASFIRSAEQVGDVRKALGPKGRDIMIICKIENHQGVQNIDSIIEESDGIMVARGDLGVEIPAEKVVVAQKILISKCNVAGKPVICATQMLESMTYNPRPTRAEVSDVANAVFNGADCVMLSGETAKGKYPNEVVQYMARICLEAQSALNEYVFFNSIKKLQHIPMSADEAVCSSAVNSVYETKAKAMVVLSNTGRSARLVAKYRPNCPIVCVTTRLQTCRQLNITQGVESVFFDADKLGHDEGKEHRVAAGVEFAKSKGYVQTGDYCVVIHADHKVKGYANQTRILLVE
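Purified LmPK (0.1 nM) converted ADP (0.1 mM) to ATP with PEP (0.5 mM) in imidazole buffer pH 7.2 with KCl and MgCl2, 1 h at room temperature. ATP was read by Kinase-Glo luminescence; data normalized to uninhibited and no-enzyme controls.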
Giardia FBPA inh = inhibitors of Giardia lamblia fructose-1,6-bisphosphate aldolase. A8B2U2. Potency, µM (series often up to 59.6 µM), without a hit: top-dose activity, negative = inhibition, actives largely listed as inhibitors. purified Giardia FBPA. 290,000 tested, 0.71% active; further: on the % scale 0 is the no-effect control and ±100 the full control effect; nearly all actives have a fitted effect of over 55% in size
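40 nM FBPA preincubated 10 min at RT with compound (up to 57.5 uM final), then substrate plus GAPDH/TPI/NAD/arsenate coupling and diaphorase/resazurin added. Fluorescence read after 20 min at RT, 525/598 nm.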
An asterisk follows results filed as active; ? = inconclusive; . = no result given; ! = not confirmed by another sample; [ ] = remark or other dose. Unless noted, the call rests on the fitted dose curve; in most records, active means well fitted curve in the direction sought with a large enough effect; inconclusive means small, poorly fitted or top-dose-only effect, or another doubt; inactive means no such curve, though single readings can be large; an effect the other way counts as inactive or inconclusive. Potency means the concentration at half of the fitted maximal effect.

SMILES | SARS PLP yeast | RE007 growth inh | Tb PYK inh | LmPK inhibitor | Giardia FBPA inh
CCOc1ccc(CNCc2c(C(=O)O)n(Cc3ccccc3C)c3cc(OC)ccc23)cc1OC | . | . | -3% | . | .
CCN1C(=O)C2(c3ccccc31)c1c(oc3ccc(C)cc3c1=O)C(=O)N2CCCOC(C)C (stereo unspecified) | . | . | -12% | . | .
Cc1ccc2c(c1)CC1(CN2C)C(=O)OC(C)(C)OC1=O | -1% | -11% | -2% | 16µM* | ?
Cc1ccccc1-n1c(Cc2cccs2)n[nH]c1=S | 2% | 13% | ? | 8.9µM* | -4%
Cc1nn(-c2ccccc2)c(N)c1-c1ccccc1 | 2% | -14% | 1% | -6% | 6%
C=CCn1c(SCC(=O)c2ccc(O)c(O)c2)nnc1-c1cccc(C)c1 | 1% | -14% | -24% | . | .
Cc1cc(=O)n2[nH]c(=O)c(N=Nc3ccccc3)c2[nH]1 | -5% | -6% | -15% | -20% | -24%
Cn1c(Cc2c[nH]c3ccccc23)n[nH]c1=S | 0% | 1% | 18µM* | -5% | -27%
CCOc1cccc(C=Nc2cc(C)cc(C)c2O)c1O | -12% | 3% | -11% | 22µM* | ?
Cc1cccc(-n2c(Cc3ccccc3)n[nH]c2=S)c1 | -1% | 21% | ? | 7.1µM* | 3%
O=C(Nc1ccccn1)c1ccc2c(c1)OCO2 | 0% | -16% | -23% | 14µM* | -10%
O=C(C1CCN(C2CC(=O)N(c3cccc(Cl)c3)C2=O)CC1)N1CCCC1 (stereo unspecified) | -11% | 13µM* | 4% | -1% | -3%
COc1cc(OC)cc(-c2nc3cc(C)ccc3o2)c1 | -10% | ? | -20% | 14µM* | -8%
Oc1ccc(CNc2ccccc2)c2cccnc12 | 10µM* | -15% | 2% | 26% | ?
CCCC(=O)Nc1nc2c(s1)CC(C(C)(C)C)CC2 (stereo unspecified) | . | . | -14% | . | .
CCOC(=O)OCC1OC(C#Cc2ccc(C)cc2C)C=CC1OC(=O)OCC (stereo unspecified) | . | . | . | . | -2%[12.9 µM]
c1ccc(-c2nnc(-c3ccccn3)s2)nc1 | 3% | -3% | ? | 13µM* | -18%
C=C1CCN(C(CC(C)C)C(=O)O)S(=O)(=O)c2ccccc21 (stereo unspecified) | . | . | . | . | 5%
Cc1c(F)cccc1NS(=O)(=O)c1cccs1 | . | . | 2% | . | .
Oc1ccc(CCc2n[nH]c(=S)n2-c2ccc(F)cc2)cc1 | 1% | 11% | ? | 7.9µM* | 0%
O=C(Nc1cccc(Cl)c1)OCC#CCCl | . | . | . | . | 7.1µM*
COc1ccc(NC(=O)c2cnc(N3CCOCC3)c3ccccc23)cc1OC | . | . | 4% | . | .
O=C1NC(=O)N(CCc2ccc(F)cc2)C(=O)/C1=C/c1cccs1 | 1% | 31% | -12% | 2% | 3%
S=c1[nH]c(-c2ccccc2)cn1/N=C/c1ccncc1 | 1% | 3% | ? | 4.5µM* | -1%
c1ccc(-c2nc3ccccc3nc2-c2ccccn2)nc1 | 5% | 6% | 1% | 1% | ?
SMILES | SARS PLP yeast | RE007 growth inh | Tb PYK inh | LmPK inhibitor | Giardia FBPA inh
CCNc1ncc2nc(-c3cccs3)c(=O)n(CCC#N)c2n1 | . | . | . | . | -16%
C[C@@H]1O[C@@H](O[C@H]2CC[C@@H](O[C@H]3[C@H](O)C[C@H](c4ccc5c(c4O)C(=O)C4=C(C5=O)[C@@]5(O)C(=O)C[C@](C)(O[C@H]6CC[C@H](O[C@H]7C=CC(=O)[C@H](C)O7)[C@H](C)O6)C[C@@]5(O)C=C4)O[C@@H]3C)O[C@H]2C)C=CC1=O | . | . | . | . | 7.1µM*
COc1ccc(-c2nsc(NC(=O)c3cccc(OC)c3)n2)cc1 | . | . | 2% | . | .
CCOC(=O)c1ccccc1NC(=O)N1CCC(CN2CCOCC2)CC1 | . | . | 1% | . | .
Cc1ccc(C)c(CN2C(=O)C(O)(c3c[nH]c4ccccc34)c3ccccc32)c1 (stereo unspecified) | . | . | 6% | . | .
CCn1c(-c2ccc(C)cc2)n[nH]c1=S | 6% | 9% | ? | ? | -7%
Cc1cccc(-n2c(CCn3nc(C)c([N+](=O)[O-])c3C)n[nH]c2=S)c1 | 2% | -7% | 8.9µM* | ? | -9%
Cc1cccc(C(=O)NNC(=O)c2c(O)c3ccccc3n(C)c2=O)c1 | -37% | 40µM* | 5% | -7% | 4%
COc1cc(OC)c(OC)cc1/C=N/n1c(-c2n[nH]c3c2CCC3)n[nH]c1=S | 0% | 20% | 2.5µM* | -20% | -19%
CCCCCCC1CC(CSC(=N)N)OC1=O (stereo unspecified) | -2% | 18% | -12% | 0% | 0%
C/C(=N/Nc1ccc(C(=O)O)cc1)c1ccc(O)c(O)c1O | 11% | 8% | -16% | -11% | 7.1µM*
Cc1ccc2nc(SCCCCOc3ccccc3)[nH]c2c1 | -36% | 56µM* | 1% | 1% | -10%
CSCC[C@H](NC(=O)c1ccc(NC[C@@H](N)CS)cc1-c1ccccc1)C(=O)O | . | . | . | . | 0%
CSC1=NSC2=NC(=O)/C(=C/c3coc4ccccc4c3=O)C(=N)N12 | -66% | 40µM* | -11% | 0% | -8%
CCC1Oc2ccc(C)cc2N(CC(=O)N2CCN(c3ccccc3OC)CC2)C1=O (stereo unspecified) | . | . | 1% | . | .
Oc1ccc2ccccc2c1N=Nc1ccccc1F | -2% | -15% | 0% | -5% | ?
CN(C)c1ccc(/C=C2/C(=O)NC(=O)N(Cc3ccco3)C2=O)cc1 | -2% | 4% | -23% | 11% | 0%
COC1=C(OC)C(=O)C(Sc2ccc3ccccc3c2)=CC1=O | . | 7.1µM* | 1.8µM* | . | .
CN(C)c1cccc2c1c(NC(=O)c1ccc(F)cc1)nn2C | 0% | 9% | -11% | -2% | ?
COC(=O)CCC(=O)OC1(C)C(=O)C2=CN(CCc3ccccn3)C(c3ccc(OC)cc3)=CC2=C(Br)C1=O (stereo unspecified) | . | -13% | -16% | -6%[11.5 µM] | ?
Cc1c(CNC2CCC(C)CC2)c(C(=O)O)c(C)n1Cc1ccccc1F (stereo unspecified) | . | . | -3% | . | .
CC(=O)c1cc2c(cc1NC(=O)c1c(C)nn(-c3ccc(C)cc3)c1-n1cccc1)OCO2 | . | . | -4% | . | .
O=C(/C=C/Nc1ccc(F)cc1F)c1ccco1 | -1% | -1% | ? | 10µM* | -12%
O=C(c1ccc2nc(-c3ccco3)c(-c3ccco3)nc2c1)N1CCC2(CC1)OCCO2 | 12% | -9% | -9% | 1% | 7.1µM*
COC(=O)CCC(=O)OC1(C)C(=O)C2=CN(CCN3CCOCC3)C(c3ccc(OC)cc3)=CC2=C(Br)C1=O (stereo unspecified) | -1% | . | . | -2%[11.5 µM] | 0.56µM*
SMILES | SARS PLP yeast | RE007 growth inh | Tb PYK inh | LmPK inhibitor | Giardia FBPA inh
COc1cccc(N2CCN(C3CC(=O)N(c4ccc(F)c(Cl)c4)C3=O)CC2)c1 (stereo unspecified) | -39% | 28µM* | -8% | 9% | -16%
C=CCN1CCc2cccc3c2[C@H]1Cc1ccc(O)c(O)c1-3 | -6% | ? | ? | 1.6µM* | ?
COc1ccc(CCN2C(=O)C=CC2=O)cc1OC | . | 5.6µM* | ? | . | .
COC(=O)c1cnc(NNC(=O)c2ccc([N+](=O)[O-])cc2)nc1C(F)(F)F | 1% | -4% | -6% | -2% | -11%
Nc1cc(C(=O)O)c(N)c2c1C(=O)c1ccccc1C2=O | -6% | ? | ? | 25µM* | ?
COc1ccc(N2C(=O)CC(Sc3ncn[nH]3)C2=O)c(OC)c1 (stereo unspecified) | -29% | 4% | ? | -22% | ?
N.N.O=C(O)C1(C(=O)O)CCC1.[Pt] | . | . | ? | . | 18µM*!

Assay outcomes deposited in PubChem by National Center for Advancing Translational Sciences (NCATS).
